# This is one part of a sample in which the strongest signals are shown more often than they occur.
# Tests used:
# Assay in all cases: glycan array binding signal (z-score within array); higher = stronger binding
# Conditions in all cases: glycan notation: IUPAC condensed, linker removed
# [1] = target: Fuc(a1-2)Gal(b1-3)GlcNAc
# How it was run: (§1)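 From the Consortium for Functional Glycomics database, 3228 arrays were curated, keeping only those whose protein sequence was available. Binding is given as a within-array Z-score averaged across arrays sharing a protein sequence and across linkers. Negative Z-scores can be read as non-binding.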
# [2] = target: Fuc(a1-2)Gal(b1-3)GlcNAc(b1-3)Gal(b1-4)Glc
# How it was run: as §1
# [3] = target: Fuc(a1-2)Gal(b1-3)[Fuc(a1-4)]GlcNAc
# How it was run: as §1
# [4] = target: Fuc(a1-2)Gal(b1-4)GlcNAc(b1-2)Man(a1-3)[Fuc(a1-2)Gal(b1-4)GlcNAc(b1-2)Man(a1-6)]Man(b1-4)GlcNAc(b1-4)GlcNAc
# How it was run: as §1
# [5] = target: Fuc(a1-2)Gal(b1-4)[Fuc(a1-3)]GlcNAc
# How it was run: as §1
# [6] = target: Fuc(a1-2)[GalNAc(a1-3)]Gal(b1-3)GlcNAc
# How it was run: as §1
# [7] = target: Gal(a1-3)Gal(b1-3)[Fuc(a1-4)]GlcNAc(b1-2)Man(a1-3)[Gal(a1-3)Gal(b1-3)[Fuc(a1-4)]GlcNAc(b1-2)Man(a1-6)]Man(b1-4)GlcNAc(b1-4)GlcNAc
# How it was run: as §1
# [8] = target: Gal(a1-3)Gal(b1-4)[Fuc(a1-3)]GlcNAc
# How it was run: as §1
# [9] = target: Gal(a1-4)Gal(b1-4)GlcNAc(b1-2)Man(a1-3)[Gal(a1-4)Gal(b1-4)GlcNAc(b1-2)Man(a1-6)]Man(b1-4)GlcNAc(b1-4)GlcNAc
# How it was run: as §1
# [10] = target: Gal(b1-2)Gal
# How it was run: as §1
# [11] = target: Gal(b1-3)GalNAc(b1-4)[Neu5Ac(a2-3)]Gal(b1-4)Glc
# How it was run: as §1
# [12] = target: Gal(b1-3)GlcNAc(b1-3)Gal(b1-4)Glc
# How it was run: as §1
# [13] = target: Gal(b1-3)GlcNAc(b1-3)Gal(b1-4)[Fuc(a1-3)]GlcNAc(b1-6)[Gal(b1-3)GlcNAc(b1-3)]Gal(b1-4)Glc
# How it was run: as §1
# [14] = target: Gal(b1-3)[Fuc(a1-4)]GlcNAc
# How it was run: as §1
# [15] = target: Gal(b1-3)[Fuc(a1-4)]GlcNAc(b1-2)Man(a1-3)[Gal(b1-3)[Fuc(a1-4)]GlcNAc(b1-2)Man(a1-6)]Man(b1-4)GlcNAc(b1-4)GlcNAc
# How it was run: as §1
# [16] = target: Gal(b1-3)[Fuc(a1-4)]GlcNAc(b1-2)Man(a1-3)[Gal(b1-3)[Fuc(a1-4)]GlcNAc(b1-2)Man(a1-6)]Man(b1-4)GlcNAc(b1-4)[Fuc(a1-6)]GlcNAc
# How it was run: as §1
# [17] = target: Gal(b1-4)GlcNAc(b1-2)Man(a1-3)[Gal(b1-4)GlcNAc(b1-2)Man(a1-6)]Man(b1-4)GlcNAc(b1-4)GlcNAc
# How it was run: as §1
# [18] = target: GalNAc(b1-4)GlcNAc(b1-2)Man(a1-3)[GalNAc(b1-4)GlcNAc(b1-2)Man(a1-6)]Man(b1-4)GlcNAc(b1-4)GlcNAc
# How it was run: as §1
# [19] = target: GlcNAc(b1-3)Gal(b1-4)GlcNAc(b1-3)Gal(b1-4)GlcNAc
# How it was run: as §1
# [20] = target: Kdn(a2-3)Gal(b1-4)Glc
# How it was run: as §1
# [21] = target: Man(a1-2)Man(a1-2)Man(a1-6)[Man(a1-3)]Man
# How it was run: as §1
# [22] = target: Neu5Ac(a2-3)Gal(b1-3)GlcNAc6S
# How it was run: as §1
# [23] = target: Neu5Ac(a2-3)Gal(b1-3)[Fuc(a1-4)]GlcNAc(b1-3)Gal(b1-4)[Fuc(a1-3)]GlcNAc
# How it was run: as §1
# [24] = target: Neu5Ac(a2-3)Gal(b1-4)GlcNAc(b1-3)Gal(b1-4)GlcNAc
# How it was run: as §1
# [25] = target: Neu5Ac(a2-6)Gal(b1-4)GlcNAc(b1-3)Gal(b1-4)GlcNAc(b1-3)Gal(b1-4)GlcNAc
# How it was run: as §1
# [26] = target: Neu5Ac(a2-6)GalNAc
# How it was run: as §1
# [27] = target: Neu5Ac9Ac(a2-3)Gal(b1-4)GlcNAc
# How it was run: as §1
# [28] = target: Fuc(a1-2)[GalNAc(a1-3)]Gal(b1-4)GlcNAc(b1-3)Gal(b1-4)GlcNAc
# How it was run: as §1
# [29] = target: Fuc(a1-3)GlcNAc
# How it was run: as §1
# [30] = target: Fuc(a1-3)[Gal3S(b1-4)]GlcNAc6S
# How it was run: as §1
# [31] = target: Fuc(b1-3)GlcNAc
# How it was run: as §1
# [32] = target: Gal(b1-3)[Fuc(a1-4)]GlcNAc(b1-3)Gal(b1-3)[Fuc(a1-4)]GlcNAc
# How it was run: as §1
# [33] = target: Gal(b1-3)[Fuc(a1-4)]GlcNAc(b1-3)Gal(b1-4)[Fuc(a1-3)]GlcNAc
# How it was run: as §1
# [34] = target: Gal(b1-4)GlcNAc(b1-2)Man(a1-6)[GlcNAc(b1-2)Man(a1-3)]Man(b1-4)GlcNAc(b1-4)GlcNAc
# How it was run: as §1
# [35] = target: Gal3S(b1-4)[Fuc(a1-3)]Glc6S
# How it was run: as §1
# [36] = target: Gal3S4S(b1-4)GlcNAc
# How it was run: as §1
# [37] = target: Gal3S6S(b1-4)GlcNAc6S
# How it was run: as §1
# [38] = target: Gal4S(b1-4)GlcNAc
# How it was run: as §1
# [39] = target: GlcNAc(a1-4)Gal(b1-4)GlcNAc(b1-3)Gal(b1-4)Glc
# How it was run: as §1
# [40] = target: GlcNAc(a1-4)Gal(b1-4)GlcNAc(b1-3)Gal(b1-4)[Fuc(a1-3)]GlcNAc(b1-3)Gal(b1-4)[Fuc(a1-3)]GlcNAc
# How it was run: as §1
# [41] = target: GlcNAc(b1-2)Man(a1-3)[GlcNAc(b1-2)Man(a1-6)]Man(b1-4)GlcNAc(b1-4)[Fuc(a1-6)]GlcNAc
# How it was run: as §1
# [42] = target: GlcNAc(b1-4)GlcNAc(b1-4)GlcNAc(b1-4)GlcNAc(b1-4)GlcNAc(b1-4)GlcNAc
# How it was run: as §1
# [43] = target: Kdn(a2-3)Gal(b1-3)GlcNAc
# How it was run: as §1
# [44] = target: Man(a1-2)Man(a1-3)[Man(a1-2)Man(a1-6)]Man
# How it was run: as §1
# [45] = target: Man(a1-2)Man(a1-3)[Man(a1-2)Man(a1-6)]Man(a1-6)[Man(a1-2)Man(a1-2)Man(a1-3)]Man(b1-4)GlcNAc(b1-4)GlcNAc
# How it was run: as §1
# [46] = target: Neu5Ac(a2-3)Gal(b1-3)GalNAc(b1-3)Gal(a1-4)Gal(b1-4)Glc
# How it was run: as §1
# [47] = target: Neu5Ac(a2-3)Gal(b1-4)GlcNAc
# How it was run: as §1
# [48] = target: Neu5Ac(a2-3)Gal(b1-4)[Fuc(a1-3)]GlcNAc(b1-6)[Gal(b1-3)]GalNAc
# How it was run: as §1
# [49] = target: Neu5Ac(a2-3)[GalNAc(b1-4)]Gal(b1-4)Glc
# How it was run: as §1
# [50] = target: Neu5Ac(a2-3)[GalNAc(b1-4)]Gal(b1-4)GlcNAc(b1-3)GalNAc
# How it was run: as §1
# [51] = target: Neu5Ac(b2-6)GalNAc
# How it was run: as §1
binder,measurement,setting,value
"SLP (Clostridium difficile), Q183M8 (protein) MATTGTQGYTVVKNDWKKAVKQLQDGLKDNSIGKITVSFNDGVVGEVAPKSANKKADRDAAAEKLYNLVNTQLDKLGDGDYVDFSVDYNLENKIITNQADAEAIVTKLNSLNEKTLIDIATKDTFGMVSKTQDSEGKNVAATKALKVKDVATFGLKSGGSEDTGYVVEMKAGAVEDKYGKVGDSTAGIAINLPSTGLEYAGKGTTIDFNKTLKVDVTGGSTPSAVAVSGFVTKDDTDLAKSGTINVRVINAKEESIDIDASSYTSAENLAKRYVFDPDEISEAYKAIVALQNDGIESNLVQLVNGKYQVIFYPEGKRLETKSLEHHHHHH",glycan array binding signal (z-score),[1],-0.17
same,glycan array binding signal (z-score),[2],3.53
same,glycan array binding signal (z-score),[3],-0.18
same,glycan array binding signal (z-score),[4],3.46
same,glycan array binding signal (z-score),[5],-0.174
same,glycan array binding signal (z-score),[6],-0.175
same,glycan array binding signal (z-score),[7],12.1
same,glycan array binding signal (z-score),[8],-0.186
same,glycan array binding signal (z-score),[9],0.537
same,glycan array binding signal (z-score),[10],-0.185
same,glycan array binding signal (z-score),[11],-0.141
same,glycan array binding signal (z-score),[12],3.65
same,glycan array binding signal (z-score),[13],-0.152
same,glycan array binding signal (z-score),[14],-0.182
same,glycan array binding signal (z-score),[15],7.99
same,glycan array binding signal (z-score),[16],5.55
same,glycan array binding signal (z-score),[17],-0.173
same,glycan array binding signal (z-score),[18],6.19
same,glycan array binding signal (z-score),[19],-0.209
same,glycan array binding signal (z-score),[20],-0.2
same,glycan array binding signal (z-score),[21],-0.17
same,glycan array binding signal (z-score),[22],-0.167
same,glycan array binding signal (z-score),[23],-0.057
same,glycan array binding signal (z-score),[24],-0.18
same,glycan array binding signal (z-score),[25],-0.187
same,glycan array binding signal (z-score),[26],-0.177
same,glycan array binding signal (z-score),[27],-0.188
"MIC2 (Toxoplasma gondii), S8F9G8 (protein) MRLQREAVFGLMFACGMWMWPSEVAGGGWSIVDALRKRYDTSRGGDANGVDTSGVEDVIQSESAIGAAEGCTNQLDICFLIDSSGSIGIQNFRLVKQFLHTFLMVLPIGPEEVNNAVVTYSTDVHLQWDLQSPNAVDKQLAAHAVLDMPYKKGSTNTSDGLKACKQILFTGSRPGREHVPKLVIGMTDGESDSDFRTVRAAKEIRELGGIVTVLAVGHYVKHSECRSMCGCSGTSDDDSPCPLYLRADWGQLATAIKPMLKEVCKTLPQDAICSDWSAWSPCSVSCGDGSQIRTRTEVSAPQPGTPTCPDCPAPMGRTCVEQGGLEEIRECSAGVCAVDAGCGVWGEWSAWSASCGNATRKRERTRYNDPPPQGAGRRCENQDPPVLQEQTEEATLAPCITIPPTPPEWAAWSDCTVTCGGGNRHRVRNALPPGLGSQNGESDESLVSKLWPGTDLRQEEACNTSPCPINATCGQFEEWSTCSVSCGGGLKTRSRNPWNEDQQHGGLSCEQQHPGGRTETITCNPQACPVDERPGEWAEWGECSVTCGDGVRERRRGKSLVEAKFGGRTIDQQNEALPEDLKIKNVEYEPCSYPACGASCTYVWSDWNKCVCPMGYQARHAAVKFDYRNKPCDLPTFETKACSCGETNPVPSEGTTPGAPGATGPEQPNQRPLPEGSDENETPTNEEGEQSKKESGSGIAGAIAGGVIGGLILLGAAGGASYHYYLSSSVGSPSAEIEYEADDGATKVVMEEEKETLVPVDDDSDMWME",glycan array binding signal (z-score),[1],-0.642
same,glycan array binding signal (z-score),[2],-0.779
same,glycan array binding signal (z-score),[28],-0.814
same,glycan array binding signal (z-score),[29],-0.671
same,glycan array binding signal (z-score),[30],3.68
same,glycan array binding signal (z-score),[31],0.622
same,glycan array binding signal (z-score),[32],-0.718
same,glycan array binding signal (z-score),[33],0.177
same,glycan array binding signal (z-score),[34],-0.816
same,glycan array binding signal (z-score),[35],4.19
same,glycan array binding signal (z-score),[36],3.35
same,glycan array binding signal (z-score),[37],3.06
same,glycan array binding signal (z-score),[38],-0.874
same,glycan array binding signal (z-score),[39],-0.113
same,glycan array binding signal (z-score),[40],3.35
same,glycan array binding signal (z-score),[41],4
same,glycan array binding signal (z-score),[42],0.267
same,glycan array binding signal (z-score),[43],-0.014
same,glycan array binding signal (z-score),[44],-0.278
same,glycan array binding signal (z-score),[45],0.876
same,glycan array binding signal (z-score),[46],0.008
same,glycan array binding signal (z-score),[47],0.221
same,glycan array binding signal (z-score),[48],3.24
same,glycan array binding signal (z-score),[49],0.279
same,glycan array binding signal (z-score),[50],1.93
same,glycan array binding signal (z-score),[51],-0.725
